Source: the OligoGym collection

target: COMMD8; assay: pooled miR-30 sensor sort-seq; sequence = guide strand; conditions: shRNA
Further: reference of the scale not given here.

Sequence | sensor-assay potency score (higher = more potent)
AACAGTGTGATAATCTTGGTAC | -0.396
TCAACTGCTGAAATATCTCTTC | -0.0513
TATTTTGTGAAGAAGCTGCGGG | 0.366
TTTACATCTAGATGCAGGCTTA | -0.242
TTCTTTTACATCTAGATGCAGG | -0.776

target: COPE; assay: as above; conditions: shRNA

Sequence | sensor-assay potency score (higher = more potent)
TTGACCAGCGTCTCTGGGTAGC | -0.621
TCAGCTGGGACAGGTATCGGTT | -0.759
TTTACGTCGAACAGCTCGTCTA | -1.05
AAAGTCGTTCTCCTTGGCCTGG | -1.24
TTCTCTTCAGCTCCTTCCGGGC | -0.99
TCATCTCTCGGTCCAGCTCGGC | -1.47
AACAGCTCGTCTACCTCCCCGG | -0.819
TTACGTCGAACAGCTCGTCTAC | -0.753
TTGATGAAGGGATGGGACCTGT | -0.268
ATTCTCTTCAGCTCCTTCCGGG | -0.00872
TTCTTTACGTCGAACAGCTCGT | -0.53
TTGATAGCTTCACCCGCTGCGC | -1.31

target: COPS6; assay: as above; conditions: shRNA

Sequence | sensor-assay potency score (higher = more potent)
TACTGCTGCATCCACCTCCATC | -1.31
TCGTAGAGGACATTGAACTTGT | 0.432
TTGTCTGTGCTGAGCACCGGGA | -0.77
TCTGTCTTGAACTTGTCTGTGC | 0.397
TTAAACTGCTCCTCCTTGGTGT | 0.63
TTCCTTGTCAATGATAATCTTC | -0.166
AATCTGTCTTGAACTTGTCTGT | -0.335
TTGAACTTGTTCACAAACTGGT | 0.64
TTGTCAATGATAATCTTCTCTT | -0.44
TTGTCGGTCGTAGAGGACATTG | -1.74
TTGATCATAAAAATCTGTCTTG | 0.185
TTCAACTTCAGAAAGAGGGGGC | 0.785

target: COPS7A; assay: as above; conditions: shRNA

Sequence | sensor-assay potency score (higher = more potent)
TGAACCTAGGATTATCAGCTGG | -0.856
TTTACTTTAGCAGCCAGGGTGA | -0.299
TAGTGTGACAGGATTCTAGGAT | 0.596
TACACTTTACTTTAGCAGCCAG | -0.419
TTAGTGGAGGAAGATTCCGGGC | -0.887
TTCTAGGATGAACATGTCCAGT | -1.29
TTCAGCTAAGTAGTCAGCGTAT | -0.555
TAATACAATCTATATACCCTTC | -0.206
TAGGAGCAGAAATTGCTCCTGG | -0.149
TTATTCTTCTGAGCCTCTGTTA | -0.522
TTGGTTGGCACGGCTCACCTGC | -0.606
